Activity calls are given as the source filed them. How the source made its calls: active means hit-call score of the fitted dose curve at least 0.9, where 1 is the maximum; inactive means score below 0.9.
target: Transcriptional activator Myb (Homo sapiens) (UniProt P10242); test: ATG_Myb_CIS: Attagene CIS-FACTORIAL HepG2 Assay for human Myeloblastosis (Myb) Proto-Oncogene Transcription Factor (AID 2282986); settings: HepG2 Attagene CIS-FACTORIAL Myb reporter transcription; actives raise or lower the signal
Procedure: ATG_CIS is a cell-based, multiplexed-readout assay that uses HepG2, a human liver cell line, with measurements taken at 24 hours after chemical dosing in a 24-well plate.ATG_Myb_CIS is one of 52 assay component(s) measured or calculated from the ATG_CIS assay. It is designed to make measurements of mRNA induction, a form of inducible reporter, as detected with fluorescence intensity signals by Reverse transcription polymerase chain reaction (RT-PCR) and Capillary electrophoresis technology.Data from the assay component ATG_Myb_CIS was analyzed into 1 assay endpoint. This assay endpoint, ATG_Myb_CIS, was analyzed with bidirectional fitting relative to DMSO as the negative control and baseline of activity. Using a type of inducible reporter, measures of mRNA for gain or loss-of-signal activity can be used to understand the reporter gene at the transcription factor-level as they relate to the gene MYB. Furthermore, this assay endpoint can be referred to as a primary readout, because this assay has produced multiple assay endpoints where this one serves a reporter gene function. To generalize the intended target to other relatable targets, this assay endpoint is annotated to the dna binding intended target family, where the subfamily is MYB proteins.
Human liver HepG2 cells are transiently transfected with multiple reporter transcription units (MRTUs) in 6-well plates using FuGene 6 reagent (Roche; 3 ml FuGene/1 mg DNA). The MRTU constructs are regulated by a cis-regulating element (promoter). […] A major difference between the CIS and TRANS system is that in CIS activities of endogenous TFs are measured, whereas the TRANS assay evaluates changes in activities of exogenous, chimeric NR-Gal4 proteins. […] At the end of 24 hour incubation, total RNA was isolated using TriZol reagent (Invitrogen). The isolated RNA is then reverse-transcribed using oligo(dT) primer and Mo-MLV reverse transcriptase (Invitrogen) with DNAse I (Ambion) treatment for 30 min. The one-tenth of the produced cDNA was amplified by PCR using Taq DNA polymerase (Invitrogen) and two reporter sequence-specific primers. The PCR products were fluorescently labeled by primer extension with 6-arboxyfluorescein (6-FAM) 5'-labeled reporter sequence-specific primer (2 min at 95 C, 20 s at 68 C and 10 min at 72 C) and these products were digested with 5U of HpaI (New England Biolabs) for 2h at 37 C. The fragments were purified using Qiaquick PCR columns (Qiagen), analyzed on an ABI 3130xL genetic analyzer (Applied Biosystems) with peak positions identified by using a set of X-rhodamine (ROX)-labeled MapMarker1000 molecular weight standards (BioVentures). The raw capillary electrophoresis data was processed using Attagraph software (Attagene).

Chain of Transcriptional activator Myb (Homo sapiens) (P10242 whole entry, looked up): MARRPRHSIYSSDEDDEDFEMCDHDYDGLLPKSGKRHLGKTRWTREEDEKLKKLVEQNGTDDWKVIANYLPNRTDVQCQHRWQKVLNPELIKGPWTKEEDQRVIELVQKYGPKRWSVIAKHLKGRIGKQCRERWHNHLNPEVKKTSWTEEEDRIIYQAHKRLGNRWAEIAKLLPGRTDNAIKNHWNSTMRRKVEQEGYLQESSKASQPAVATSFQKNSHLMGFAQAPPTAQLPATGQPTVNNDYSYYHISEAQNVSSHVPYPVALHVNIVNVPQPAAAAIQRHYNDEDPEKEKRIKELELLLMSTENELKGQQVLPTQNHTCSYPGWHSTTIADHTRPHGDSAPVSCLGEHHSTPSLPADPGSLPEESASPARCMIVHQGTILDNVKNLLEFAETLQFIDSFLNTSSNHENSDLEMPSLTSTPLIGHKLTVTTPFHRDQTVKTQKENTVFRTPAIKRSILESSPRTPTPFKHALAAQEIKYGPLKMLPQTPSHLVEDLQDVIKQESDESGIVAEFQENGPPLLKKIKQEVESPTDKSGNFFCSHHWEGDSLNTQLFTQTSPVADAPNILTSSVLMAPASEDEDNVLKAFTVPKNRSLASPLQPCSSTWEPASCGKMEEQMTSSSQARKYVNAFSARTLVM

Row | SMILES | outcome
1 | OC(c1ccc(Cl)cc1)(c1ccc(Cl)cc1)c1cccnc1 | inactive
2 | CN(N=O)c1ccc([N+](=O)[O-])cc1 | inactive
3 | CC[N+](CC)(CC)CC | inactive
4 | CCCCCCCCCCBr | inactive
5 | CC(C)(C)c1ccccc1O | inactive
6 | COc1ccc(N)cc1 | inactive
7 | Fc1cccc(Cl)c1CCl | inactive
8 | O=NN1CCCCCCC1 | inactive
9 | CCOC(=O)OC1=C(c2cc(C)ccc2C)C(=O)NC12CCC(OC)CC2 (stereo not given) | inactive
10 | O=C(NC(=O)c1c(F)cccc1F)Nc1ccc(Cl)cc1 | inactive
11 | CC(O)(CS(=O)(=O)c1ccc(F)cc1)C(=O)Nc1ccc(C#N)c(C(F)(F)F)c1 (stereo not given) | inactive
12 | Nc1nc(=S)[nH][nH]1 | inactive
13 | CCCCC(CC)C(=O)Cl (stereo not given) | inactive
14 | COc1ccc([N+](=O)[O-])cc1O | inactive
15 | N#CS | inactive
16 | O=C(Cc1ccccc1)OCCc1ccccc1 | inactive
17 | CN(C)C(=S)S | inactive
18 | Brc1c(Br)c(Br)c(Oc2c(Br)c(Br)c(Br)c(Br)c2Br)c(Br)c1Br | inactive
19 | C[C@]12CC[C@@H](O)C[C@@H]1CC[C@@H]1[C@@H]2CC[C@]2(C)C(=O)CC[C@@H]12 | inactive
20 | CCCCN(CCCC)C(=S)[S-].CCCCN(CCCC)C(=S)[S-].[Ni+2] | inactive

Row | SMILES | outcome
21 | O=[N+]([O-])c1ccc(Cl)c([N+](=O)[O-])c1 | inactive
22 | CC1CC(=O)O1 (stereo not given) | inactive
23 | CCOC(=O)CC(=O)CCl | inactive
24 | CCOC(=O)C(SP(=S)(OC)OC)c1ccccc1 (stereo not given) | inactive
25 | CC(C)(C)c1cc([N+](=O)[O-])cc(C(C)(C)C)c1O | inactive
26 | N#CCCC(Br)(C#N)CBr (stereo not given) | inactive
27 | CNC(=O)O/N=C/C(C)(C)S(C)(=O)=O | inactive
28 | O=C(O)CC(O)(CC(=O)O)C(=O)O | inactive
29 | C1CCC(C2CCCCC2)CC1 | inactive
30 | FC(F)OCC(F)(F)C(F)(F)F | inactive
31 | N#Cc1ccccc1N | inactive
32 | OCC(c1ccc(Cl)cc1)c1ccc(Cl)cc1 | inactive
33 | C=CC(=O)NC(C)(C)CC(C)=O | inactive
34 | C=CCOC(F)(C(F)(F)F)C(F)(F)F | inactive
35 | Cc1cccc(N=Nc2ccc(N(C)C)cc2)c1 | inactive
36 | Cc1cc(C(F)(C(F)(F)F)C(F)(F)F)ccc1NC(=O)c1cccc(I)c1C(=O)NC(C)(C)CS(C)(=O)=O | inactive
37 | O=C(NC(=O)c1c(F)cccc1F)Nc1cc(Cl)c(OC(F)(F)C(F)C(F)(F)F)cc1Cl (stereo not given) | inactive
38 | BrCCCCBr | inactive
39 | CCOC(=O)c1ccccc1S(=O)(=O)NC(=O)Nc1nc(Cl)cc(OC)n1 | inactive
40 | C=CC(F)(C(F)(F)F)C(F)(F)C(F)(F)F (stereo not given) | inactive

— PubChem BioAssay (EPA / NIEHS)
